In PubChem BioAssay AID1159580 (chemical genetic matrix, 2015):
“And” between values parts separate entries of the source, which are not always exact repeats. Identical values can stand only once. Screen size: about 5,500 compounds; about 2,000 (36%) were called active. Inconclusive results (about 18%) are left out. Cut-off read from the data, not from the text of the source: active = normalized growth mostly below about 0.91 (no sharp cut-off); inconclusive = no clear call, values can overlap the other calls; inactive = mostly above about 0.92. Some of the results follow.

Experiment: chemical genetic growth profiling, strain panel (AID 1159580);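 note: tested at 20 µM; growth read once vehicle control cultures reached saturation at 30 °C; 1 = growth at the plate median or of vehicle wells; lower values mean less growth of the strain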
Conditions: S. cerevisiae deletion strains, growth OD

Measured: normalized growth

Cc1cc(=O)oc2cc(O)c(O)cc12
inactive: locus YAL021C, strain ccr4, active compounds read low 1.01 | locus YAL026C, strain drs2, active compounds read low 0.996 | locus YAL030W, strain snc1, active compounds read low 1 | locus YBL061C, strain skt5, active compounds read low 0.999 | locus YBR009C, strain hhf1, active compounds read low 0.963 | locus YBR021W, strain FUR4, active compounds read low 1.02 | locus YBR023C, strain chs3, active compounds read low 0.998 | locus YBR171W, strain sec66, active compounds read low 0.987 | locus YBR229C, strain ROT2, active compounds read low 1 | locus YBR231C, strain swc5, active compounds read low 0.995 | locus YBR279W, strain paf1, active compounds read low 0.987 | locus YCL011C, strain gbp2, active compounds read low 0.994 | locus YCL016C, strain dcc1, active compounds read low 1 | locus YCL029C, strain bik1, active compounds read low 0.974 | locus YCL061C, strain MRC1, active compounds read low 0.989 | locus YCL069W, strain vba3, active compounds read low 0.99 | locus YCR088W, strain abp1, active compounds read low 1 | locus YDL005C, strain med2, active compounds read low 0.98 | locus YDL035C, strain GPR1, active compounds read low 0.973 | locus YDL040C, strain nat1, active compounds read low 0.983 | locus YDL074C, strain BRE1, active compounds read low 0.976 | locus YDL101C, strain DUN1, active compounds read low 0.958 | locus YDL134C, strain PPH21, active compounds read low 0.955 | locus YDL185W, strain tfp1, active compounds read low 0.979 | locus YDL192W, strain arf1, active compounds read low 0.961 | locus YDR001C, strain nth1, active compounds read low 0.998 | locus YDR069C, strain doa4, active compounds read low 0.994 | locus YDR101C, strain arx1, active compounds read low 0.973 | locus YDR137W, strain rgp1, active compounds read low 0.964 | locus YDR159W, strain sac3, active compounds read low 0.997 | locus YDR162C, strain NBP2, active compounds read low 0.985 | locus YDR195W, strain ref2 1.05 | locus YDR297W, strain sur2, active compounds read low 0.995 | locus YDR318W, strain mcm21, active compounds read low 0.966 | locus YDR334W, strain swr1, active compounds read low 0.99 | locus YDR335W, strain msn5, active compounds read low 0.994 | locus YDR388W, active compounds read low 0.99 | locus YDR392W, strain spt3, active compounds read low 0.91 | locus YDR502C, strain sam2, active compounds read low 0.974 | locus YEL003W, strain gim4, active compounds read low 0.981 | locus YEL037C, strain rad23, active compounds read low 0.991 | locus YEL061C, strain CIN8 (second series), active compounds read low 0.988 | locus YEL061C, strain CIN8, active compounds read low 0.999 | locus YER015W, strain faa2, active compounds read low 0.998 | locus YER016W, strain bim1, active compounds read low 0.995 | locus YER110C, active compounds read low 0.973 | locus YER111C, strain swi4, active compounds read low 1.01 | locus YER155C, strain BEM2, active compounds read low 1.01 | locus YER167W, strain BCK2, active compounds read low 1.02 | locus YFR010W, strain ubp6, active compounds read low 0.997 | locus YGL078C, strain dbp3, active compounds read low 0.959 | locus YGL086W, strain mad1, active compounds read low 0.993 | locus YGL167C, strain pmr1, active compounds read low 0.99 | locus YGL173C, strain kem1, active compounds read low 0.978 | locus YGL227W, strain vid30, active compounds read low 1 | locus YGL240W, strain doc1, active compounds read low 0.952 | locus YGL248W, strain PDE1, active compounds read low 0.98 | locus YGL253W, strain hxk2, active compounds read low 1 | locus YGR078C, strain PAC10, active compounds read low 0.983 | locus YGR135W, strain pre9, active compounds read low 0.957 | locus YGR229C, strain SMI1, active compounds read low 0.974 | locus YGR252W, strain gcn5, active compounds read low 0.79 | locus YHR013C, strain ard1, active compounds read low 0.985 | locus YHR027C, strain rpn1, active compounds read low 1 | locus YHR030C, strain SLT2, active compounds read low 1.01 and 0.905 | locus YHR079C, strain IRE1 (second series), active compounds read low 1.01 | locus YHR079C, strain IRE1, active compounds read low 0.901 | locus YHR094C, strain hxt1, active compounds read low 1.02 | locus YHR129C, strain ARP1, active compounds read low 0.999 | locus YHR142W, strain chs7, active compounds read low 0.958 | locus YHR200W, strain rpn10, active compounds read low 0.972 | locus YIL066C, strain RNR3, active compounds read low 1 | locus YIL073C, strain SPO22, active compounds read low 1 | locus YIL125W, strain kgd1, active compounds read low 1.01 | locus YIR030C, strain dcg1, active compounds read low 0.99 | locus YJL092W, strain hpr5, active compounds read low 0.993 | locus YJL095W, strain BCK1 (second series), active compounds read low 0.998 | locus YJL095W, strain BCK1, active compounds read low 0.932 and 0.924 | locus YJL115W, strain asf1, active compounds read low 0.994 | locus YJL129C, strain trk1, active compounds read low 1.05 | locus YJL134W, strain LCB3, active compounds read low 1.01 | locus YJL154C, strain vps35, active compounds read low 1.01 | locus YJL164C, strain tpk1, active compounds read low 0.973 | locus YJL166W, strain qcr8, active compounds read low 0.995 | locus YJL168C, strain set2, active compounds read low 1 | locus YJL187C, strain SWE1 (second series), active compounds read low 0.991 | locus YJL187C, strain SWE1, active compounds read low 0.999
active: locus YER155C, strain BEM2 (second series), active compounds read low 0.787
